Test systems include NCI-H23 lung; NCI-H226 lung; NCI-H322M lung; NCI-H460 lung; HOP-92 NSCLC; NCI-H522 lung; 786-0 renal; COLO 205 colon; A549/ATCC NSCLC; HOP-62 NSCLC.
What all share (experiment): NCI-60 one-dose screen, 48 h (100 = growth as untreated, 0 = no growth, -100 = all killed)
What all share (settings): 10 µM unless noted

Molecules are shown by their SMILES. About 83,000 compounds went through this panel and 20% of them were active in at least one assay; those are over-represented in the sample as a whole.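 Single-dose data. Exposure time 48 hours. Values below 10 considered active.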 Unmarked numbers belong to inactive results. The source made the active and inactive calls.

Regarding `C/C(=C\c1ccn(-c2ccc(N)cc2C(F)(F)F)n1)[C@@H]1C[C@@H]2O[C@]2(C)CCC[C@H](C)[C@H](O)[C@@H](C)C(=O)C(C)(C)[C@@H](O)CC(=O)O1`, the growth with NCI-H23 lung is 19.9%; with NCI-H226 lung, 59.4%; in the test on NCI-H322M lung, 23.4%; in the test with NCI-H460 lung, 9.25% (active); in the test with HOP-92 NSCLC it was 57%; in the test with NCI-H522 lung, 0.465% (active). For the same molecule, the growth is 16.4% with 786-0 renal and -6.04% (active) in the test on COLO 205 colon.
As to `O=C(CC1(O)C(=O)N(Cc2ccccc2)c2ccc(Br)cc21)c1ccc(C(=O)NCC2CCC3(CC2)OOC2(CCCCC2)OO3)cc1` (stereo not given), the growth in the test with NCI-H23 lung was -74.3% (active); in the test on NCI-H226 lung, -33% (active); in the test on NCI-H322M lung, 73.9%; in the test with NCI-H460 lung it was -41% (active); with HOP-92 NSCLC it was -74.1% (active); in the test on NCI-H522 lung, 2.53% (active). The growth with 786-0 renal is -70.7% (active); in the test with COLO 205 colon, -49.5% (active).
Take `O=C(O)C(Cl)(Cl)C(F)(F)F`: the growth was 100% in the test with NCI-H23 lung; 106% in the test with NCI-H226 lung; 106% in the test on NCI-H322M lung; 102% in the test with NCI-H460 lung; 95.1% in the test with HOP-92 NSCLC; 102% in the test on NCI-H522 lung. The growth in the test with A549/ATCC NSCLC is 106%; in the test on 786-0 renal, 99.1%; in the test with COLO 205 colon it was 124%.
Take `Cn1cc(-c2csc(-c3cn(CCN4CCOCC4)c4ccccc34)n2)c2cccnc21`: the growth in the test with NCI-H23 lung was 62.6%; with NCI-H226 lung, 41.4%; with NCI-H322M lung, 84.8%; in the test on NCI-H460 lung, 75.3%; with HOP-92 NSCLC, 48.6%; in the test with NCI-H522 lung it was 40.6%. Also, the figures for the growth in the test with A549/ATCC NSCLC, in the test with 786-0 renal and in the test with COLO 205 colon were 63%, 75.5% and 51.2%, respectively.
As to `CC(=O)C(c1c(O)c2ccccc2oc1=O)c1cc(=O)oc2c1ccc1ccccc12` (stereo not given), the growth with NCI-H23 lung was 100%; in the test on NCI-H226 lung it was 90.7%; in the test on NCI-H322M lung it was 106%; in the test on NCI-H460 lung, 102%; in the test on HOP-92 NSCLC, 65.4%; with NCI-H522 lung, 96.2%. The results for the growth with A549/ATCC NSCLC, in the test with 786-0 renal and in the test with COLO 205 colon were 97%, 96.3% and 112%, respectively.
`[Cl][Hg][c]1cc(Br)cc(Br)c1`: the growth in the test on NCI-H23 lung was 61.8%; in the test on NCI-H226 lung, 99.9%; with NCI-H322M lung it was 80%; in the test on NCI-H460 lung it was 32.2%; in the test with HOP-92 NSCLC, 11.2%; with NCI-H522 lung, -30.4% (active). Moreover, the growth was 68% with A549/ATCC NSCLC and 26.3% in the test on 786-0 renal.
Take `c1cnc2[nH]cc(-c3csc(-c4cn(CCCCN5CCOCC5)c5ccccc45)n3)c2c1`: the growth in the test on NCI-H23 lung is 81.1%; with NCI-H226 lung, 72.4%; in the test with NCI-H322M lung it was 79%; in the test on NCI-H460 lung, 31.4%; with HOP-92 NSCLC, 32%; with NCI-H522 lung, 49.1%. The growth in the test on A549/ATCC NSCLC is 56.9%; in the test on 786-0 renal, 54%; in the test on COLO 205 colon, -77.6% (active).
Turning to `COc1ccc(C(=O)c2sc3nc4c(cc3c2N)N2CCC4CC2)cc1OC`, the growth is 92.5% in the test on NCI-H23 lung; 65.2% in the test on NCI-H226 lung; 107% in the test on NCI-H322M lung; 103% in the test on NCI-H460 lung; 6.56% (active) in the test on HOP-92 NSCLC; 82.4% in the test with NCI-H522 lung. Moreover, the growth in the test with A549/ATCC NSCLC is 94.8%; in the test with 786-0 renal, 90.9%; with COLO 205 colon, 97.1%.
For `COC(=O)[C@@H](C)C[C@H](Cc1ccc(F)cc1)NC(=O)c1csc([C@@H](C[C@H](C(C)C)N(C)C(=O)[C@@H](NC(=O)[C@H]2CCCCN2C)C(C)C)OC(C)=O)n1`, the growth is 35.2% in the test with NCI-H23 lung; 27.3% in the test with NCI-H226 lung; 6.77% (active) in the test with HOP-62 NSCLC; 6.06% (active) in the test with NCI-H460 lung; 26.7% in the test with HOP-92 NSCLC; -13.9% (active) with NCI-H522 lung. For the same molecule, the growth in the test with A549/ATCC NSCLC is 16.6%; in the test on 786-0 renal it was 13.2%.
`CC[C@H](C)[C@H](NC(=O)[C@H]1CCCCN1C)C(=O)N(C)[C@H](C[C@@H](OC(C)=O)c1cccc(C(=O)N[C@@H](Cc2ccccc2)C[C@H](C)C(=O)O)n1)C(C)C`: the growth in the test with NCI-H23 lung was 24.3%; in the test on NCI-H226 lung it was 19.7%; with NCI-H322M lung, 45.2%; in the test on NCI-H460 lung it was 7.49% (active); with HOP-92 NSCLC it was 37%; in the test with NCI-H522 lung it was -12.8% (active). Also, the growth with 786-0 renal is 23.1%; in the test on COLO 205 colon, -66.1% (active).
On to `O=C1NC(=O)C(=Cc2cccn2CCCCCn2c3ccccc3c(=O)c3ccccc32)C(=O)N1`, for which the growth in the test with NCI-H23 lung is 96.3%; in the test with NCI-H226 lung, 99.1%; in the test with NCI-H322M lung it was 98.3%; in the test with HOP-62 NSCLC it was 102%; with NCI-H460 lung, 108%; with HOP-92 NSCLC, 90.4%. Also, the results for the growth with NCI-H522 lung, in the test with 786-0 renal and with COLO 205 colon were 90.5%, 99% and 114%, respectively.
With `Cc1c2cc(Cl)c3ccccc3c2c[n+]2ccccc12`, the growth is 47.8% in the test on NCI-H23 lung; 43.5% with NCI-H226 lung; 31.3% with NCI-H322M lung; 55.7% in the test on NCI-H460 lung; 75.4% with HOP-92 NSCLC; 17.1% with NCI-H522 lung. Also, the growth in the test on A549/ATCC NSCLC was 40.5%; in the test on 786-0 renal, 16.1%; in the test with COLO 205 colon, 56.1%.
As for `CC1(C)C(C(=O)c2cn(CCCCF)c3ccccc23)C1(C)C`, the growth in the test on NCI-H23 lung was 85.4%; with NCI-H226 lung it was 82.1%; in the test on NCI-H322M lung, 112%; with NCI-H460 lung it was 103%; in the test on HOP-92 NSCLC it was 98%; in the test with NCI-H522 lung, 56.9%. Moreover, the results for the growth in the test on A549/ATCC NSCLC, with 786-0 renal and with COLO 205 colon were 78.5%, 99.3% and 99.5%, respectively.
Take `COc1cccc(C=NC(Cc2cnc[nH]2)C(=O)O)c1O` (stereo not given): the growth was 107% in the test on NCI-H23 lung; 94.8% with NCI-H226 lung; 95.5% in the test on NCI-H322M lung; 107% with NCI-H460 lung; 56% in the test on HOP-92 NSCLC; 59.3% in the test on NCI-H522 lung. Further, the growth with A549/ATCC NSCLC was 91.5%; in the test with 786-0 renal, 97.2%; in the test with COLO 205 colon it was 122%.
For the molecule `CC(=O)OC1CCC2C3CCC4=C/C(=N/OC(=O)c5ccc(N(CCCl)CCCl)cc5)CCC4(C)C3CC(C)C12` (stereo not given), the growth with NCI-H23 lung is 69.7%; in the test on NCI-H226 lung, 94%; in the test with NCI-H322M lung, 91.7%; with NCI-H460 lung, -4.94% (active); with HOP-92 NSCLC it was 92.5%; in the test on NCI-H522 lung, 79.2%. Besides, the growth was 56.6% in the test with A549/ATCC NSCLC, 87% with 786-0 renal and 83.7% with COLO 205 colon.
